According to the supplement of paper PMC10127200:
Counter-ions that a name gives are not always drawn.

Tests used:
Experiment in all cases: Euclidean distance of Cell Painting phenotypic profile (signed KS, 77 features) to DMSO centroid (dimensionless distance); 5 or 10 uM (library dependent); higher = stronger phenotypic change vs DMSO (phenoactivity)
Conditions in all cases: 48 h
786-O = tested on: 786-O
Procedure, shortened: (§1)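 Library compounds were applied at 10 or 5 uM, depending on the library, with 0.1% DMSO final, for 48 h to five cancer lines and a healthy fibroblast line. After staining, cells were imaged confocally at 20X across 9 fields per well, and Harmony extracted 77 features, each scored as a signed Kolmogorov-Smirnov statistic against vehicle wells on the same plate. Phenoactivity is the Euclidean distance between each profile and the median vehicle profile, with profiles first plate-position corrected, correlation-weighted and averaged over replicates at the top dose.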

A549 = tested on: A549
Procedure, shortened: as §1

DU145 = tested on: DU145
Procedure, shortened: as §1

FB = tested on: FB
Procedure, shortened: as §1

HEPG2 = tested on: HEPG2
Procedure, shortened: as §1

OVCAR4 = tested on: OVCAR4
Procedure, shortened: as §1

SMILES	Euclidean distance (786-O)	Euclidean distance (A549)	Euclidean distance (DU145)	Euclidean distance (FB)	Euclidean distance (HEPG2)	Euclidean distance (OVCAR4)
COCCCC/C(=N\OCCN)c1ccc(C(F)(F)F)cc1 [Fluvoxamine maleate]	1.27	0.895	0.762	1.25	1.1	1.58
Cc1ccc(C(=O)N(CCCN)[C@@H](c2oc3cc(Cl)ccc3c(=O)c2Cc2ccccc2)C(C)C)cc1	3.9	3.16	3.86	2.4	2.19	3.2
CC(C(=O)O)c1ccc2c(c1)CC(=O)c1ccccc1S2 (stereo not given) [Zaltoprofen]	1.08	1.02	1.23	0.873	0.423	1.24
C#Cc1cccc(Nc2ncnc3cc4c(cc23)OCCOCCOCCO4)c1 [Icotinib]	1.83	1.46	1.62	1.18	1.35	1.32
OCCN1CCN(CCCN2c3ccccc3Sc3ccc(Cl)cc32)CC1 [Perphenazine]	1.95	2.47	1.77	2.8	2.4	2.19
O=C(O)/C=C/c1ccc(Cn2ccnc2)cc1 [Ozagrel sodium]	1.06	1.08	1.01	1.07	1.03	0.564
CC(N)C12CC3CC(CC(C3)C1)C2 (stereo not given) [Rimantadine]	0.735	0.64	0.671	1.35	0.621	1.37
NS(=O)(=O)NCCNc1nonc1/C(=N/O)Nc1ccc(F)c(Br)c1	1.34	1.13	1.07	1.35	0.971	0.884
CC1(C)[C@@H](O[C@H]2O[C@H](C(=O)O)[C@@H](O)[C@H](O)[C@H]2O[C@@H]2O[C@H](C(=O)O)[C@@H](O)[C@H](O)[C@H]2O)CC[C@]2(C)[C@H]3C(=O)C=C4[C@@H]5C[C@@](C)(C(=O)O)CC[C@]5(C)CC[C@@]4(C)[C@]3(C)CC[C@@H]12 [Diammonium Glycyrrhizinate]	1.05	1.68	1.1	0.929	0.457	1.73
Cc1cc(C)nc(NS(=O)(=O)c2ccc(N)cc2)n1 [Sulfamethazine Sodium Salt]	0.877	0.792	0.732	0.878	0.494	1.38
CN1[C@@H](CC(=O)c2ccccc2)CCC[C@H]1C[C@H](O)c1ccccc1 [Lobeline hydrochloride]	1.09	0.739	1.56	1.44	0.499	1.16
C[C@H]1O[C@@H](O[C@H]2[C@@H](O)C[C@H](O[C@H]3[C@@H](O)C[C@H](O[C@H]4CC[C@@]5(C)[C@H](CC[C@@H]6[C@@H]5C[C@@H](O)[C@]5(C)[C@@H](C7=CC(=O)OC7)CC[C@]65O)C4)O[C@@H]3C)O[C@@H]2C)C[C@H](O)[C@@H]1O [Digoxin]	6.92	5.56	6.87	4.48	3.09	6.68
Cc1ccccc1C(=O)Nc1ccc(C(=O)N2CCCC(O)c3cc(Cl)ccc32)c(C)c1 (stereo not given) [Tolvaptan]	1.6	0.937	0.873	1.14	0.957	0.738
O=C(Nc1ccc(S(=O)(=O)Nc2ccccc2Cl)c(Cl)c1)c1ccccn1	0.876	0.81	0.6	0.594	0.744	0.782
Nc1nc(/C(=C/CC(=O)O)C(=O)N[C@@H]2C(=O)N3C(C(=O)O)=CCS[C@H]23)cs1 [Ceftibuten dihydrate]	1.22	0.568	1.24	1.2	1.17	0.987
COc1cc2ncnc(Oc3cccc(NC(=O)Nc4cc(C(C)(C)C(F)(F)F)on4)c3)c2cc1OC	0.889	2.41	1.19	1.02	0.923	1.88
CN(C)CCCN1c2ccccc2Sc2ccc(Cl)cc21 [Chlorpromazine]	1.47	1.98	1.56	2.21	2.01	1.04
CC(C(=O)O)c1ccc(CC2CCCC2=O)cc1 (stereo not given) [Loxoprofen]	1.12	0.954	0.808	1.12	0.384	0.794
COc1ccc(C2C(=O)c3ccccc3C2=O)cc1 [Anisindione]	0.89	0.546	1.76	1.61	0.828	0.667
Cc1cccc(C)c1OCC(C)N (stereo not given) [Mexiletine HCl]	0.988	0.742	0.639	1.07	0.966	0.836
O=C1C[C@@H](c2ccc(O)cc2)Oc2cc(O)cc(O)c21 [Naringenin]	0.882	1.06	0.744	1.06	0.936	1.11
O=C(NNc1ccccc1)c1ccncc1	2.02	1.17	0.814	1.28	1.46	1.39
COc1ccc2cc1Oc1ccc(cc1)C[C@H]1c3cc(c(OC)cc3CCN1C)Oc1c(O)c(OC)cc3c1[C@H](C2)N(C)CC3 [Fangchinoline]	4.67	4.12	3.78	4.61	5.01	4.4

SMILES	Euclidean distance (786-O)	Euclidean distance (A549)	Euclidean distance (DU145)	Euclidean distance (FB)	Euclidean distance (HEPG2)	Euclidean distance (OVCAR4)
C/C(O)=C(\C#N)C(=O)Nc1ccc(C(F)(F)F)cc1 [Teriflunomide]	0.702	0.732	0.988	1.1	0.844	2.02
CN(C)CCC(c1ccc(Cl)cc1)c1ccccn1 (stereo not given) [Chlorpheniramine Maleate]	1.37	0.807	1.01	1.23	1.4	1.15
COC[C@H]1C[C@@H](c2nc(-c3ccc4c(c3)COc3cc5c(ccc6nc([C@@H]7CC[C@H](C)N7C(=O)[C@@H](NC(=O)OC)C(C)C)[nH]c65)cc3-4)c[nH]2)N(C(=O)[C@H](NC(=O)OC)c2ccccc2)C1 [Velpatasvir]	1.14	1.43	1.28	2.05	1.32	1.1
NC(=O)N1CCC(CC(=O)N2CCC([C@H]3c4ncc(Br)cc4CCc4cc(Cl)cc(Br)c43)CC2)CC1 [Lonafarnib]	2.24	1.63	1.33	2.36	1.1	1.63
C[C@H]1COC2=C1C(=O)C(=O)c1c2ccc2c1CCCC2(C)C [Cryptotanshinone]	1.53	2.51	1.48	1.17	1.25	1.31
O=C(O)[C@@H]1CCCN1 [L-Proline]	1.26	0.98	1.37	1	0.823	0.766
NC(=O)c1cnc2[nH]ccc2c1N[C@@H]1[C@@H]2CC3C[C@H]1C[C@@](O)(C3)C2	2.3	2	1.41	3.39	1.42	2.08
Cc1cc(Nc2ncnc3ccc(NC4=NC(C)(C)CO4)cc23)ccc1Oc1ccn2ncnc2c1 [Irbinitinib (ARRY-380. ONT-380)]	1.56	1.62	1.3	1.15	1.12	1.29
Cc1cc(N2CCN([C@@H]3CN[C@H](C(=O)N4CCSC4)C3)CC2)n(-c2ccccc2)n1 [Teneligliptin hydrobromide]	1.1	1.09	2.06	1.2	1.21	1.33
CC(C)C[C@H](NC(=O)CNC(=O)c1cc(Cl)ccc1Cl)B(O)O	5.04	3.61	5.19	3.83	4.44	4.31
Nc1nc2ccc(OC(F)(F)F)cc2s1 [Riluzole]	1.03	0.891	2.58	1.3	0.688	0.739
CCCc1nn(C)c2c(=O)[nH]c(-c3cc(S(=O)(=O)N4CCN(C)CC4)ccc3OCC)nc12 [Sildenafil Mesylate]	1.12	0.763	0.989	1	0.692	0.995
CC(C)COCC(CN(Cc1ccccc1)c1ccccc1)N1CCCC1 (stereo not given) [Bepridil hydrochloride]	1.64	2.55	2.06	1.65	1.94	1.73
O=C(CCCN1CCN(c2ccccn2)CC1)c1ccc(F)cc1 [Azaperone]	0.919	0.568	0.729	0.828	0.758	1.09
CCCCC[C@H](O)/C=C/[C@H]1[C@H](O)CC(=O)[C@@H]1CCCCCCC(=O)O [Alprostadil]	1.36	0.929	0.936	1.16	0.927	1.2
COc1cc(/C=C/C(=O)CC(=O)/C=C/c2ccc(O)c(OC)c2)ccc1O [Curcumin]	1.77	2.12	1.22	3.06	2.02	1.2
O=C(Nc1cc(Cl)cc(Cl)c1O)c1c(O)c(Cl)cc(Cl)c1Cl [Oxyclozanide]	1.04	0.69	0.929	0.828	0.649	1.52
C/C(=C\C(=O)OCCCCCCCCC(=O)O)C[C@@H]1OC[C@H](C[C@@H]2O[C@H]2[C@@H](C)[C@H](C)O)[C@@H](O)[C@H]1O [Mupirocin]	1.8	0.693	0.636	0.92	0.693	1.35
CCc1cccc2c3c([nH]c12)C(CC)(CC(=O)O)OCC3 (stereo not given) [Etodolac]	0.711	0.964	1.01	1.18	0.56	1.35
Cc1c(CN2CCN(C(=O)[C@H](C)O)CC2)sc2c(N3CCOCC3)nc(-c3cnc(N)nc3)nc12	4.15	2.91	1.8	4.11	3.04	3.09
C[C@]12CC[C@@H]3c4ccc(O)cc4C[C@@H](CCCCCCCCC[S+]([O-])CCCC(F)(F)C(F)(F)F)[C@H]3[C@@H]1CC[C@@H]2O (stereo not given in full) [Fulvestrant]	1.83	1.67	0.894	1.18	0.76	1.56
CO[C@@]1(NC(=O)Cc2cccs2)C(=O)N2C(C(=O)O)=C(COC(N)=O)CS[C@@H]21 [Cefoxitin]	0.82	0.39	0.617	0.482	0.307	1.03
